Experimental data published in PubChem BioAssay AID1159580 (chemical genetic matrix, 2015).
Screen size: about 5,500 compounds; about 2,000 (36%) were called active. Not shown: some 18% with an inconclusive outcome. Rule as the data show it: active = normalized growth mostly below about 0.91 (no sharp cut-off); inconclusive = no clear call, values can overlap the other calls; inactive = mostly above about 0.92. The list shows a part of the results.

Test: chemical genetic growth profiling, strain panel (AID 1159580);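 also: tested at 20 µM; growth read once vehicle control cultures reached saturation at 30 °C; 1 = growth at the plate median or of vehicle wells; lower values mean less growth of the strain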
Conditions: S. cerevisiae deletion strains, growth OD

Measured: normalized growth

C=C1C2CC[C@@]3(C)[C@H](c4ccoc4)OC(=O)C[C@]13O[C@H]1CC(=O)C(C)(C)C(CC(=O)OC)[C@@]21C (some centres not stated)
inactive: locus YAL021C, strain ccr4, active compounds read low 1.01 | locus YAL026C, strain drs2, active compounds read low 0.981 | locus YAL030W, strain snc1, active compounds read low 0.983 | locus YBL061C, strain skt5, active compounds read low 0.981 | locus YBR009C, strain hhf1, active compounds read low 0.995 | locus YBR021W, strain FUR4, active compounds read low 1 | locus YBR023C, strain chs3, active compounds read low 0.977 | locus YBR171W, strain sec66, active compounds read low 0.953 | locus YBR229C, strain ROT2, active compounds read low 0.989 | locus YBR231C, strain swc5, active compounds read low 0.983 | locus YBR279W, strain paf1, active compounds read low 0.979 | locus YCL011C, strain gbp2, active compounds read low 0.962 | locus YCL016C, strain dcc1, active compounds read low 1.01 | locus YCL029C, strain bik1, active compounds read low 0.992 | locus YCL061C, strain MRC1, active compounds read low 0.987 | locus YCL069W, strain vba3, active compounds read low 0.964 | locus YCR088W, strain abp1, active compounds read low 0.964 | locus YDL005C, strain med2, active compounds read low 0.969 | locus YDL035C, strain GPR1, active compounds read low 0.984 | locus YDL040C, strain nat1, active compounds read low 0.966 | locus YDL074C, strain BRE1, active compounds read low 1.01 | locus YDL101C, strain DUN1, active compounds read low 1 | locus YDL185W, strain tfp1, active compounds read low 1.01 | locus YDL192W, strain arf1, active compounds read low 0.988 | locus YDR001C, strain nth1, active compounds read low 0.976 | locus YDR069C, strain doa4, active compounds read low 0.975 | locus YDR101C, strain arx1, active compounds read low 0.986 | locus YDR137W, strain rgp1, active compounds read low 0.922 | locus YDR159W, strain sac3, active compounds read low 0.948 | locus YDR162C, strain NBP2, active compounds read low 0.962 | locus YDR195W, strain ref2 0.978 | locus YDR297W, strain sur2, active compounds read low 0.983 | locus YDR318W, strain mcm21, active compounds read low 0.998 | locus YDR334W, strain swr1, active compounds read low 0.966 | locus YDR335W, strain msn5, active compounds read low 0.972 | locus YDR388W, active compounds read low 1.02 | locus YDR392W, strain spt3, active compounds read low 0.958 | locus YDR502C, strain sam2, active compounds read low 1.01 | locus YEL003W, strain gim4, active compounds read low 0.979 | locus YEL037C, strain rad23, active compounds read low 0.97 | locus YEL061C, strain CIN8 (second series), active compounds read low 0.966 | locus YER015W, strain faa2, active compounds read low 0.987 | locus YER016W, strain bim1, active compounds read low 0.975 | locus YER110C, active compounds read low 1.01 | locus YER111C, strain swi4, active compounds read low 0.978 | locus YER155C, strain BEM2 (second series), active compounds read low 0.991 | locus YER155C, strain BEM2, active compounds read low 1.01 | locus YER167W, strain BCK2, active compounds read low 0.984 | locus YFR010W, strain ubp6, active compounds read low 0.963 | locus YGL078C, strain dbp3, active compounds read low 1.02 | locus YGL086W, strain mad1, active compounds read low 1 | locus YGL167C, strain pmr1, active compounds read low 0.97 | locus YGL173C, strain kem1, active compounds read low 0.969 | locus YGL227W, strain vid30, active compounds read low 0.973 | locus YGL240W, strain doc1, active compounds read low 0.974 | locus YGL248W, strain PDE1, active compounds read low 0.998 | locus YGL253W, strain hxk2, active compounds read low 0.952 | locus YGR135W, strain pre9, active compounds read low 1.03 | locus YGR252W, strain gcn5, active compounds read low 1.01 | locus YHR013C, strain ard1, active compounds read low 0.974 | locus YHR027C, strain rpn1, active compounds read low 0.985 | locus YHR030C, strain SLT2, active compounds read low 0.996 | locus YHR079C, strain IRE1 (second series), active compounds read low 0.998 | locus YHR094C, strain hxt1, active compounds read low 1.01 | locus YHR129C, strain ARP1, active compounds read low 1.01 | locus YHR142W, strain chs7, active compounds read low 0.969 | locus YHR200W, strain rpn10, active compounds read low 1.01 | locus YIL066C, strain RNR3, active compounds read low 0.989 | locus YIL073C, strain SPO22, active compounds read low 1.04 | locus YIL125W, strain kgd1, active compounds read low 1 | locus YIR030C, strain dcg1, active compounds read low 1 | locus YJL092W, strain hpr5, active compounds read low 0.967 | locus YJL095W, strain BCK1 (second series), active compounds read low 0.991 | locus YJL095W, strain BCK1, active compounds read low 1.03 | locus YJL115W, strain asf1, active compounds read low 0.973 | locus YJL129C, strain trk1, active compounds read low 0.961 | locus YJL134W, strain LCB3, active compounds read low 1.01 | locus YJL154C, strain vps35, active compounds read low 0.973 | locus YJL164C, strain tpk1, active compounds read low 1 | locus YJL166W, strain qcr8, active compounds read low 0.977 | locus YJL168C, strain set2, active compounds read low 0.998 | locus YJL187C, strain SWE1 (second series), active compounds read low 1.01 | locus YJL187C, strain SWE1, active compounds read low 0.974 | locus YKL009W, strain mrt4, active compounds read low 0.968 | locus YKL068W, active compounds read low 1 | locus YKL085W, strain MDH1 (second series), active compounds read low 0.989 | locus YKL085W, strain MDH1, active compounds read low 0.989 | locus YKL160W, strain elf1, active compounds read low 1.01 | locus YKR001C, strain vps1, active compounds read low 1 | locus YKR026C, strain gcn3, active compounds read low 0.979 | locus YKR091W, strain srl3, active compounds read low 0.986 | locus YLL001W, strain dnm1, active compounds read low 1.01 | locus YLL026W, active compounds read low 0.981 | locus YLL041C, strain sdh2, active compounds read low 0.974 | locus YLR027C, strain aat2, active compounds read low 0.996 | locus YLR039C, strain RIC1, active compounds read low 0.794 | locus YLR058C, strain SHM2, active compounds read low 1 | locus YLR102C, strain apc9, active compounds read low 1 | locus YLR221C, strain rsa3, active compounds read low 0.957 | locus YLR258W, strain gsy2, active compounds read low 0.975 | locus YLR262C, strain YPT6 (second series), active compounds read low 0.923 | locus YLR262C, strain YPT6, active compounds read low 0.701 | locus YLR268W, strain sec22, active compounds read low 0.984 | locus YLR320W, strain mms22, active compounds read low 0.964 | locus YLR342W, strain FKS1 (second series), active compounds read low 1 | locus YLR342W, strain FKS1, active compounds read low 0.993 | locus YLR357W, strain rsc2, active compounds read low 0.991 | locus YLR370C, strain arc18, active compounds read low 0.955 | locus YLR371W, strain rom2, active compounds read low 1.01 | locus YLR384C, strain iki3, active compounds read low 0.964 | locus YLR418C, strain cdc73, active compounds read low 1.01 | locus YML016C, strain PPZ1, active compounds read low 0.995 | locus YML032C, strain rad52, active compounds read low 1.02 | locus YML120C, strain ndi1, active compounds read low 0.973 | locus YML124C, strain tub3, active compounds read low 1.01 | locus YMR058W, strain fet3, active compounds read low 0.983 | locus YMR078C, strain ctf18, active compounds read low 1.01 | locus YMR125W, strain sto1, active compounds read low 0.98 | locus YMR129W, active compounds read low 0.985 | locus YMR205C, strain PFK2, active compounds read low 1.03 | locus YMR223W, strain ubp8, active compounds read low 1 | locus YMR231W, strain pep5, active compounds read low 0.943 | locus YMR307W, strain GAS1, active compounds read low 0.998 | locus YNL067W, strain RPL9B, active compounds read low 1.02 | locus YNL071W, strain lat1, active compounds read low 0.982 | locus YNL128W, strain TEP1, active compounds read low 0.996 | locus YNL209W, strain ssb2, active compounds read low 0.978 | locus YNL233W, strain BNI4, active compounds read low 0.969 | locus YNL248C, strain rpa49, active compounds read low 0.986 | locus YNL250W, strain rad50, active compounds read low 1.02 | locus YNL271C, strain bni1, active compounds read low 1 | locus YNL298W, strain CLA4, active compounds read low 1.01 | locus YNL307C, strain MCK1, active compounds read low 1.01 | locus YNL322C, strain KRE1 (second series), active compounds read low 0.967 | locus YNR049C, strain mso1, active compounds read low 0.982 | locus YNR052C, strain pop2, active compounds read low 1.01 | locus YOL012C, strain htz1 0.839 | locus YOL147C, strain pex11, active compounds read low 1.01 | locus YOR001W, strain rrp6, active compounds read low 0.944 | locus YOR061W, strain CKA2, active compounds read low 0.993 | locus YOR069W, strain VPS5, active compounds read low 1 | locus YOR070C, strain gyp1, active compounds read low 1.01 | locus YOR080W, strain dia2, active compounds read low 0.957 | locus YOR083W, strain WHI5, active compounds read low 1.01 | locus YOR106W, strain vam3, active compounds read low 0.982 | locus YOR136W, strain idh2, active compounds read low 1 | locus YOR144C, strain elg1, active compounds read low 1.01 | locus YOR184W, strain ser1, active compounds read low 0.985 | locus YOR265W, strain rbl2, active compounds read low 1 | locus YOR270C, strain vph1, active compounds read low 0.957 | locus YOR290C, strain snf2, active compounds read low 0.97 | locus YOR316C, strain cot1, active compounds read low 1 | locus YPL051W, strain arl3, active compounds read low 0.995 | locus YPL078C, strain atp4, active compounds read low 1.01 | locus YPL106C, strain sse1, active compounds read low 0.978 | locus YPL240C, strain hsp82, active compounds read low 0.965 | locus YPL241C, strain CIN2, active compounds read low 0.998 | locus YPR119W, strain clb2, active compounds read low 1.01 | locus YPR141C, strain kar3, active compounds read low 0.997 | locus YPR163C, strain tif3, active compounds read low 1.01 | locus YPR167C, strain met16, active compounds read low 1 | strain wtn01, active compounds read low 0.987
